# The sample as a whole holds a higher share of hits than the screen did.
# aSyn tox rescue: alpha-synuclein toxicity suppression in yeast; S. cerevisiae alpha-synuclein toxicity rescue, BacTiter-Glo growth, 24 h; Potency, µM (series often up to 46.1 µM), actives largely listed as activators; hit rate 0.02% among 94,000; AID 1347070; active means well fitted activation curve with a large enough effect; further: 0% is about no effect
#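 Growth restoration measured by BacTiter-Glo luminescence after 24 hr at 30 deg C; alpha-synuclein yeast, raffinose-pregrown to mid-log, were added at OD600=0.02 in galactose medium onto pinned compounds.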
# Active calls of the source: *; i = inactive. Potency means the concentration at half of the fitted maximal effect.
SMILES,aSyn tox rescue
O=S(=O)(Nc1ccc2nc(-c3ccc(F)cc3)oc2c1)c1ccccc1,20µM*
Cc1ccc(S(=O)(=O)Nc2ccc3nc(-c4ccc(F)cc4)oc3c2)cc1,i
CSc1ccc(C2c3[nH]c4ccccc4c3CCN2C(=O)CCc2ccccc2)cc1 (stereo not given),i
CCOc1ccc(NC(=O)CN2C(=O)C(c3ccccc3)=NC23CCC(C)CC3)cc1 (stereo not given),i
Cc1cc(C)cc(-n2cnc3cc(C(=O)NCCc4ccccc4)ccc32)c1,i
CSc1ccc(CCNC(=O)CCCn2c(=O)c3cccn3c3ccccc32)cc1,i
COC(=O)c1ccc(NC(=O)c2c(NCc3ccc(OC)c(OC)c3)sc3c2CCCC3)cc1,i
Cc1cccc(NC(=O)c2ccc(-c3nc(CSc4ccccc4)c(C)o3)cc2)c1C,i
COc1ccc(-c2nc3ccc(NS(=O)(=O)c4ccccc4)cc3o2)cc1,i
COc1cc(C(=O)N2CCN(c3ccc(Nc4ccccc4)nn3)CC2)cc(OC)c1OC,i
CCOc1ccc(CNS(=O)(=O)c2c(C(=O)N3CCCCCC3)c(C)n(C)c2C)cc1OC,i
CCOc1ccc(-c2cc(NC(=O)Nc3ccccc3Cl)c(C(=O)OC)s2)cc1,i
CCC(=O)N1CCc2cc(S(=O)(=O)NC(CC(C)C)C(=O)Nc3cc(C)ccc3OC)ccc21 (stereo not given),i
CCc1ccccc1NC(=O)N1CCc2c([nH]c3ccccc23)C1c1ccc(C)cc1 (stereo not given),i
O=C(NCc1ccco1)c1c[nH]c2ccc(S(=O)(=O)Nc3ccc(F)cc3F)cc2c1=O,i
O=C(c1ccc2c(c1)N(Cc1ccccc1F)C(=O)c1ccccc1S2(=O)=O)N1CCN(c2ccccn2)CC1,i
Cc1cccc(N2CCN(C(=O)c3cnn(-c4ccccc4Cl)c3C3CCN(C(=O)OC(C)(C)C)CC3)CC2C)c1 (stereo not given),i
COc1ccc(NC(=O)Cc2csc(COc3cccc(C)c3)n2)cc1OC,i
CC12CN3CC(c4ccccc4)(CN(C1)C3c1ccc(Cl)cc1)C2=O (stereo not given),i
CC1CCN(S(=O)(=O)c2ccc3c(c2)N(CC(=O)N(C)Cc2ccccc2)C(=O)CO3)CC1,i
COc1ccc(Cl)cc1NC(=O)c1cc(S(=O)(=O)NC2CCCCCC2)ccc1F,i
COc1ccc(Cl)cc1NC(=O)c1cc(S(=O)(=O)N(C)Cc2ccccc2)ccc1F,i
COc1ccc(NC(=O)CCn2nc(-c3ccccc3OC)c3c(C)cc(C)nc32)cc1,i
COc1cc(OC)c(NC(=O)c2c(N3CCCC3=O)c3cc(C)ccc3n2C)cc1Cl,i
COc1ccc(NC(=O)CCc2nnc3n(Cc4ccccc4Cl)c(=O)c4ccccc4n23)cc1,i
SMILES,aSyn tox rescue
Cc1ccc(CNc2cc(C)nc3nc(-c4cccc(C)c4)nn23)cc1,i
O=C(CCC1CCCC1)N1CCc2c([nH]c3ccccc23)C1c1ccc(F)cc1 (stereo not given),i
CCN1CCN(c2oc(-c3ccc(COc4ccc(C)cc4)o3)nc2C#N)CC1,i
CCc1ccc(-n2c(=O)c3c4c(sc3n(CC(=O)c3ccc(Br)cc3)c2=O)CCC4)cc1,i
CCc1ccc(NC(=O)c2cc(S(=O)(=O)NC3CCCC3)ccc2F)cc1,i
Cc1ccc(CCNC(=O)CS(=O)Cc2nc(-c3cccs3)oc2C)cc1 (stereo not given),i
COc1ccccc1CNc1ccc(-c2nc(C)no2)cc1[N+](=O)[O-],i
Cc1c(Cl)cccc1NC(=O)c1ccc(NC(=O)N2CCSc3ncccc32)cc1,i
O=S(=O)(NCCS(=O)(=O)N1CCN(c2ccccc2F)CC1)c1ccc(Cl)cc1,i
CCc1ccc(-c2nc(CS(=O)CC(=O)NCCc3ccc(C)cc3)c(C)o2)cc1 (stereo not given),20µM*
Cc1ccc(NC(=O)c2cc(S(=O)(=O)NC3CCCCCC3)ccc2F)cc1F,25.1µM*
Cc1oc(-c2ccccc2F)nc1CS(=O)(=O)CC(=O)N1CCN(c2ccc(Cl)cc2)CC1,i
CCOc1ccccc1NC(=O)C(Cc1ccccc1)NS(=O)(=O)c1ccc(Br)s1 (stereo not given),i
O=C(CN1C(=O)C2(SCC(=O)N2c2ccc(F)c(F)c2)c2ccccc21)NCCc1ccccc1 (stereo not given),i
CCOc1ccccc1CNC(=O)C1CCN(c2nnc(-n3c(C)ccc3C)s2)CC1,i
COc1cccc2sc(N(Cc3cccnc3)C(=O)COc3ccccc3)nc12,i
Cc1ccc(-n2cnc3cc(C(=O)NC4CCCCCC4)ccc32)c(C)c1,i
Cc1ccc2c(C)c(C(=O)N(Cc3ccc(N(C)C)cc3)Cc3ccco3)oc2c1C,i
Cc1ccc(C2c3[nH]c4ccccc4c3CCN2C(=O)CSCc2ccc(F)cc2)cc1 (stereo not given),15.8µM*
Cc1ccc(Cl)cc1NC(=O)CCCN1C(=O)CCn2nc(-c3cn(C)c4ccccc34)cc21,i
COc1ccc(-c2noc(CCC(=O)Nc3ccccc3Cl)n2)cc1OC,i
COc1cc(NC(=O)C2CCCN(S(=O)(=O)c3ccc4c(c3)oc(=O)n4C)C2)c(C(=O)O)cc1OC (stereo not given),i
CCN1c2cc(C)ccc2-n2cccc2C12CCN(C(=O)Nc1cc(OC)c(OC)c(OC)c1)CC2,i
O=C(Cn1c(=O)n(CCCS(=O)(=O)C2CCCCC2)c(=O)c2ccccc21)Nc1ccc(F)c(Cl)c1,i
CC(C)Sc1ncc(Cl)c(C(=O)Nc2ccc(S(=O)(=O)N3CCCCC3)cc2)n1,i
SMILES,aSyn tox rescue
Cc1c(-c2nsc(NC(=O)c3cccs3)n2)nnn1-c1ccc(Cl)cc1,i
CCc1ccc(-n2c(=O)c3ccc(C(=O)NCCc4ccccc4)cc3n(Cc3ccccc3C#N)c2=O)cc1,i
CCCCSCCCNC(=O)C1CCC(CNS(=O)(=O)c2c(C)cc(C)cc2C)CC1 (stereo not given),i
COc1ccc(CCn2c3c(c(=O)[nH]c2=O)C(NC(=O)c2ccc(C(C)(C)C)cc2)(C(F)(F)F)C(=O)N3)cc1OC (stereo not given),i
CC(C)(C)c1ccc(C(=O)N2CCC(c3nc4ccccc4o3)CC2)cc1,i
Cc1nn(C(C)(C)C)c(OC(=O)c2c(F)cccc2F)c1Sc1ccccc1,i
COc1ccc(CNC(=O)CCC(=O)N2CCSc3ccccc32)cc1,i
CCOC(=O)c1c(C)[nH]c(C)c1S(=O)(=O)N1CCCC(C(=O)Nc2cc(C)ccc2C)C1 (stereo not given),i
CCCS(=O)(=O)Nc1cc2c(cc1NCc1ccccc1)n(C)c(=O)n2C,i
CCc1c(-c2ccccc2)nc2ccccc2c1C(=O)NC(C)c1ccccc1 (stereo not given),i
CN1CCN(C(=O)Cn2c(-c3cccs3)cc3cc(Cl)ccc32)CC1,i
COc1cc(CN(CC2CCCO2)C(=O)c2ccc(F)cc2)cc(OC)c1OC (stereo not given),i
CC(C)c1ccc(Nc2c(-c3ccccc3O)nc3cnccn23)cc1,22.4µM*
CCOc1cc(C(=O)OCc2cc(=O)n3nc(C4CC4)sc3n2)cc(OCC)c1OCC,i
COc1ccccc1NC(=O)CSc1nnc(-c2nonc2NC(C)=O)n1-c1ccccc1,i
O=C(Nc1cc(C(F)(F)F)ccc1Cl)c1noc2c1CCCCC2,i
Cc1ccn2c(Nc3ccc(C(C)C)cc3)c(-c3cccnc3)nc2c1,i
CC(=O)Nc1nonc1-c1nnc(SCc2cccc(Br)c2)n1C,i
COc1ccc(-c2cc(C)no2)cc1S(=O)(=O)NC1CCC(C)CC1 (stereo not given),i
CCN(C(=O)C1CCCN(S(=O)(=O)c2c(C)noc2/C=C/N(C)C)C1)c1cccc(C)c1 (stereo not given),i
COc1ccc(NC(=O)C(=O)c2cc(C)n(-c3ccc(C)cc3)c2C)cc1Cl,i

# Screens deposited in PubChem BioAssay by National Center for Advancing Translational Sciences (NCATS).
